# Reference: PubChem BioAssay
# Activity calls are given as the source filed them.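 Rule for the calls: active = Her2 level under about 52% in both replicate screens, with viability over 70% of control (limit read from the data); inconclusive = Her2 under the limit in one screen only, or viability under 70%; inactive = Her2 level above the set limit.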
# Test system: not listed separately
# Test: Her2 expression decrease, cell viability multiplex – SKBR3 breast tumor cells, AlphaScreen, ATP viability, primary screen (AID 461);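 for Her2 level: lower value means less Her2 protein in the cells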;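 for viability: percent of carrier control wells set as 100% viability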
# Conditions: SKBR3 Her2 protein level, 18-24 h, measured here: SKBR3 viability, ATP luminescence, at 10 µM
row,Compound,viability [%]
1,O=C(Cn1nnc(-c2cccc(C(F)(F)F)c2)n1)NC(=O)NCc1ccco1,89
2,Cc1cccc(NS(=O)(=O)c2cc(C(=O)OCC(=O)Nc3cc(C)on3)ccc2C)c1,93
3,O=C(O)c1c(Cl)c(Cl)c(Cl)c(Cl)c1C(=O)N1CCOCC1,109
4,CCN1CCCC1CNC(=O)CS(=O)(=O)Cc1nc(-c2ccccc2C)oc1C (stereo not given),97
5,Cc1ccc(OCC(O)Cn2c(=N)n(CCN3CCCCC3)c3ccccc32)cc1 (stereo not given),79
6,O=C1c2ccccc2CN1CCNS(=O)(=O)c1ccc(Cl)cc1,104
7,COC(=O)C1CCN(C(=O)c2sc3nc(-c4ccc(F)cc4)cn3c2C)CC1,76.5
8,CCCCc1cc(=O)oc2cc(C)cc(OC(C)C(=O)O)c12 (stereo not given),116
9,COc1cccc(OC)c1OCCN1CCN(C(=O)c2ccco2)CC1,86.5
10,CC(C)NC(=O)CSCc1ccccc1Cl,96
11,CC(=O)N1CCN(c2ccc(N=Cc3c(O)n(Cc4ccccc4)c(=O)[nH]c3=O)cc2)CC1,89
12,CCC1=C(C(=O)OC)C(c2cc(OC)ccc2OC)C(C#N)=C(N)O1 (stereo not given),99.5
13,CCCCCn1c(CN2CCN(C(=O)OCC)CC2)nc2c1c(=O)[nH]c(=O)n2C,82
14,Cc1ccc(N2CCN(C(=S)c3ccc(N(C)C)cc3)CC2)cc1,89.5
15,COc1ccccc1NC(=O)N1CCCC1C(=O)NC1CCCCC1 (stereo not given),104
16,CCOc1ccc(OCC)c(NC(=O)CN2CCN(C(=O)c3ccco3)CC2)c1,75
17,C=CCN(C(=O)CNC(=O)c1ccco1)C(C(=O)NC1CCCCC1)c1ccccc1F (stereo not given),108
18,Cc1ccc2cc(CN(CC3CCCO3)S(=O)(=O)c3ccc4c(c3)OCCO4)c(=O)[nH]c2c1C (stereo not given),86.5
19,COc1cc(OC)cc(-n2nnnc2SCC(=O)N2CCCC2)c1,87
20,O=C(CSc1nnc(Cn2nnc(-c3ccccc3)n2)n1-c1ccccc1)Nc1ccc(F)cc1,91

row,Compound,viability [%]
1,O=C(NC1CCCC1)c1ccc(S(=O)(=O)N2CCCC2)cc1,107
2,C=CCSc1nnc(-c2ccccc2NC(C)=O)c(=O)[nH]1,106
3,COc1ccc(C2C(=O)N(C3CCCCC3)CC(=O)N2Cc2ccco2)cc1 (stereo not given),110
4,COc1ccc(-c2cc(O)cc(O)c2)cc1,108
5,Cc1cccc(NC(=O)CCN2CCN(C/C=C/c3ccccc3)CC2)c1,87.5
6,CCCn1c2ccccc2c2nnc(SCC(=O)OCC)nc21,95
7,COc1cccc(C2C(C(=O)c3cc4ccccc4o3)=C(O)C(=O)N2CCN(C)C)c1OC (stereo not given),104
8,O=C(COc1ccc(F)cc1Br)N1CCc2ccccc21,97.5
9,S=C(c1ccc(-c2cc(Cl)ccc2Cl)o1)N1CCOCC1,80.5
10,O=C(NCN1CCCCC1)c1cnccn1,95.5
11,O=C(CSc1nnc(-c2ccco2)c(-c2ccco2)n1)Nc1ccccc1,102
12,CCC1(c2ccc(F)cc2)NC(=O)N(CC(=O)c2ccc[nH]2)C1=O (stereo not given),110
13,CCN1CCN(C(=O)c2ccc3c(=O)n(C4CCCC4)c(=S)[nH]c3c2)CC1,85.5
14,N#CC1=C(N)SC(N)=C(C#N)C1CCc1ccccc1,79.5
15,O=C(NCc1ccc2c(c1)OCO2)C1CCCN(S(=O)(=O)c2cccnc2)C1 (stereo not given),95.5
16,Cc1cccc(-c2noc(CCC(=O)Nc3ccccc3)n2)c1,106
17,Nc1ncnc(Nc2ccccc2C(F)(F)F)n1,93.5
18,CCNc1nc(N2CCCCC2)nc(-n2nnc(C(=O)OCC)c2C)n1,162
19,Cc1ccc(S(=O)(=O)N2CCCC(C(=O)NC3=NCCS3)C2)cc1 (stereo not given),97.5
20,O=C1C(C=NCCCn2ccnc2)=C(O)c2ccccc21,83

# Molecular target: Receptor tyrosine-protein kinase erbB-2 (Homo sapiens) (UniProt P04626)
# Test: as above
# Conditions: 18-24 h, at 10 µM, stronger effect = lower value
# Chain of Receptor tyrosine-protein kinase erbB-2 (Homo sapiens) (P04626 whole entry, looked up): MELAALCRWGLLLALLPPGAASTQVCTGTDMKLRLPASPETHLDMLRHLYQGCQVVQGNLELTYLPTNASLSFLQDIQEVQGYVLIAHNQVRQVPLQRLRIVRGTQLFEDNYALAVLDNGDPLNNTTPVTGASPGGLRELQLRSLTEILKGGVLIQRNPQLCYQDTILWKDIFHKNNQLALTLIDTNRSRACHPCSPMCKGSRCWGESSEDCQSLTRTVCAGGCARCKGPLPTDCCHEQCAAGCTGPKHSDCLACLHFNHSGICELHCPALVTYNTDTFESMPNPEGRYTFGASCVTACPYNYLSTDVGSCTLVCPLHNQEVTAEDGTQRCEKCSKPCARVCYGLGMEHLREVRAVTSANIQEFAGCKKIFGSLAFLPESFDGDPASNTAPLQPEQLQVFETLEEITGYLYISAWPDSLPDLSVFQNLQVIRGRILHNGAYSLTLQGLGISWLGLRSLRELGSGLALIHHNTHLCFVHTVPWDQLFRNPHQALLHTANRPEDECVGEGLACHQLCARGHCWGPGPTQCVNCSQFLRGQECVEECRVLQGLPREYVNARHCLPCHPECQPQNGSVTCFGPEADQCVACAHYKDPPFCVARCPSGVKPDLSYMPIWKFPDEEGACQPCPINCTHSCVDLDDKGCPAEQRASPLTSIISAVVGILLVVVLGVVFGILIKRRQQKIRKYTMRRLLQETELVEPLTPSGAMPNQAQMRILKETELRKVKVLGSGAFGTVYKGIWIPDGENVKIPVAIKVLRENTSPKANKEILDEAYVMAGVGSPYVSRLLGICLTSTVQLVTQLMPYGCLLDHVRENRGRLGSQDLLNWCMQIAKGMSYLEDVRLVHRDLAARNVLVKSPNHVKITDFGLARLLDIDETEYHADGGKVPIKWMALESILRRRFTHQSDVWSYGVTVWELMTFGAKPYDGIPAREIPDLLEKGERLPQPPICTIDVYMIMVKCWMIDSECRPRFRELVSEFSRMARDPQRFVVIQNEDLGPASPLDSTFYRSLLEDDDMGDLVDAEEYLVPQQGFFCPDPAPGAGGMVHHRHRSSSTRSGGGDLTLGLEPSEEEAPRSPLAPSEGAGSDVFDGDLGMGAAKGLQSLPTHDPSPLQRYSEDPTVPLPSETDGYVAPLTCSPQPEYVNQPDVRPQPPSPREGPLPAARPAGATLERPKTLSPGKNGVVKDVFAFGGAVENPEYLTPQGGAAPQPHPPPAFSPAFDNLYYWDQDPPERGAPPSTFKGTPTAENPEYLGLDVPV
row,Compound,Her2 level
1,O=C(Cn1nnc(-c2cccc(C(F)(F)F)c2)n1)NC(=O)NCc1ccco1,102% (inactive)
2,Cc1cccc(NS(=O)(=O)c2cc(C(=O)OCC(=O)Nc3cc(C)on3)ccc2C)c1,86% (inactive)
3,O=C(O)c1c(Cl)c(Cl)c(Cl)c(Cl)c1C(=O)N1CCOCC1,90% (inactive)
4,CCN1CCCC1CNC(=O)CS(=O)(=O)Cc1nc(-c2ccccc2C)oc1C (stereo not given),92.5% (inactive)
5,Cc1ccc(OCC(O)Cn2c(=N)n(CCN3CCCCC3)c3ccccc32)cc1 (stereo not given),63% (inactive)
6,O=C1c2ccccc2CN1CCNS(=O)(=O)c1ccc(Cl)cc1,92.5% (inactive)
7,COC(=O)C1CCN(C(=O)c2sc3nc(-c4ccc(F)cc4)cn3c2C)CC1,92% (inactive)
8,CCCCc1cc(=O)oc2cc(C)cc(OC(C)C(=O)O)c12 (stereo not given),115% (inactive)
9,COc1cccc(OC)c1OCCN1CCN(C(=O)c2ccco2)CC1,88.5% (inactive)
10,CC(C)NC(=O)CSCc1ccccc1Cl,95% (inactive)
11,CC(=O)N1CCN(c2ccc(N=Cc3c(O)n(Cc4ccccc4)c(=O)[nH]c3=O)cc2)CC1,87.5% (inactive)
12,CCC1=C(C(=O)OC)C(c2cc(OC)ccc2OC)C(C#N)=C(N)O1 (stereo not given),87.5% (inactive)
13,CCCCCn1c(CN2CCN(C(=O)OCC)CC2)nc2c1c(=O)[nH]c(=O)n2C,94.5% (inactive)
14,Cc1ccc(N2CCN(C(=S)c3ccc(N(C)C)cc3)CC2)cc1,82.5% (inactive)
15,COc1ccccc1NC(=O)N1CCCC1C(=O)NC1CCCCC1 (stereo not given),91.5% (inactive)
16,CCOc1ccc(OCC)c(NC(=O)CN2CCN(C(=O)c3ccco3)CC2)c1,103% (inactive)
17,C=CCN(C(=O)CNC(=O)c1ccco1)C(C(=O)NC1CCCCC1)c1ccccc1F (stereo not given),108% (inactive)
18,Cc1ccc2cc(CN(CC3CCCO3)S(=O)(=O)c3ccc4c(c3)OCCO4)c(=O)[nH]c2c1C (stereo not given),80% (inactive)
19,COc1cc(OC)cc(-n2nnnc2SCC(=O)N2CCCC2)c1,79% (inactive)
20,O=C(CSc1nnc(Cn2nnc(-c3ccccc3)n2)n1-c1ccccc1)Nc1ccc(F)cc1,82% (inactive)

row,Compound,Her2 level
1,O=C(NC1CCCC1)c1ccc(S(=O)(=O)N2CCCC2)cc1,120% (inactive)
2,C=CCSc1nnc(-c2ccccc2NC(C)=O)c(=O)[nH]1,105% (inactive)
3,COc1ccc(C2C(=O)N(C3CCCCC3)CC(=O)N2Cc2ccco2)cc1 (stereo not given),91.5% (inactive)
4,COc1ccc(-c2cc(O)cc(O)c2)cc1,89.5% (inactive)
5,Cc1cccc(NC(=O)CCN2CCN(C/C=C/c3ccccc3)CC2)c1,84.5% (inactive)
6,CCCn1c2ccccc2c2nnc(SCC(=O)OCC)nc21,78.5% (inactive)
7,COc1cccc(C2C(C(=O)c3cc4ccccc4o3)=C(O)C(=O)N2CCN(C)C)c1OC (stereo not given),94.5% (inactive)
8,O=C(COc1ccc(F)cc1Br)N1CCc2ccccc21,100% (inactive)
9,S=C(c1ccc(-c2cc(Cl)ccc2Cl)o1)N1CCOCC1,85% (inactive)
10,O=C(NCN1CCCCC1)c1cnccn1,86% (inactive)
11,O=C(CSc1nnc(-c2ccco2)c(-c2ccco2)n1)Nc1ccccc1,64% (inactive)
12,CCC1(c2ccc(F)cc2)NC(=O)N(CC(=O)c2ccc[nH]2)C1=O (stereo not given),117% (inactive)
13,CCN1CCN(C(=O)c2ccc3c(=O)n(C4CCCC4)c(=S)[nH]c3c2)CC1,108% (inactive)
14,N#CC1=C(N)SC(N)=C(C#N)C1CCc1ccccc1,77.5% (inactive)
15,O=C(NCc1ccc2c(c1)OCO2)C1CCCN(S(=O)(=O)c2cccnc2)C1 (stereo not given),102% (inactive)
16,Cc1cccc(-c2noc(CCC(=O)Nc3ccccc3)n2)c1,93% (inactive)
17,Nc1ncnc(Nc2ccccc2C(F)(F)F)n1,110% (inactive)
18,CCNc1nc(N2CCCCC2)nc(-n2nnc(C(=O)OCC)c2C)n1,94% (inactive)
19,Cc1ccc(S(=O)(=O)N2CCCC(C(=O)NC3=NCCS3)C2)cc1 (stereo not given),78.5% (inactive)
20,O=C1C(C=NCCCn2ccnc2)=C(O)c2ccccc21,82.5% (inactive)
